# Results from PMC7819943, “Rice protein-binding microarrays: a tool to detect cis-acting elements near promoter regions in rice”.
# In all, about 35,000 sequences were measured (“fluorescence intensity (a.u.)”: median about 10,000, highest 2% from about 52,000 on). What follows is part of a selection rich in the highest values, with near analogues and random picks from the rest.
# Target: T1, OsWOX13 (Oryza sativa, UniProt Q5QMM3 1-267)
# T1 sequence: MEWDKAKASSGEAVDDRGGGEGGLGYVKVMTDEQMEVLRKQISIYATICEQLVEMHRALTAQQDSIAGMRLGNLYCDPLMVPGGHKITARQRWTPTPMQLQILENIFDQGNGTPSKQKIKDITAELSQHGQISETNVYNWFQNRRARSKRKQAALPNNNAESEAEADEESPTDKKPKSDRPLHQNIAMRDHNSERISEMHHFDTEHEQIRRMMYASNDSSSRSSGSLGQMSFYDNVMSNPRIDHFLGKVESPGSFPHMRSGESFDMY
# Assay: protein-binding microarray (RPBM); PBS, 2% BSA, 51.3 ng/ul salmon testes DNA, 50 uM zinc acetate, 200 nM TF, 25 C, 1 h; high values mean tight binding
# Conditions: protein: recombinant; tags: N-terminal polyhistidine and DsRed monomer fusion (pET32a); label: CyDye5-dUTP incorporated in the synthesized complementary strand; 3' TTTTT single-stranded linker to array surface; dsDNA, one strand shown
# Summary of the method: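 Using Ni–NTA, transcription factors fused N-terminally to polyhistidine and DsRed were purified after expression in E. coli BL21-CodonPlus. These were incubated at 200 nM with a blocked, double-stranded custom Agilent array for 1 h at 25 °C in a buffer containing 50 µM zinc acetate, and the array was washed. The binding signal is per-feature fluorescence intensity (arbitrary units) on an Axon 4000B scanner.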
row,Sequence,binding signal
1,CGGTCATCAATCTCATCAGCTACATCCCAAAGGGGAATCACGGAGTCACCTAGTGCAG,5580 fluorescence intensity (a.u.)
2,TTTAATTGTTATGAACACGACAATGTAATCGGATCATAGACGGAGTCACCTAGTGCAG,10100 fluorescence intensity (a.u.)
3,ATATTGAATTATTGATTTGATGAAAATAATTTAGTATTATCGGAGTCACCTAGTGCAG,20500 fluorescence intensity (a.u.)
4,TGATTTGGCTGATTAGATGCAATTTAGTCCTGCCACTGTGCGGAGTCACCTAGTGCAG,16900 fluorescence intensity (a.u.)
5,CTTGATTAGTAGTTGGTTGCTCTTCTTCTTGTTCTTGGTTCGGAGTCACCTAGTGCAG,64200 fluorescence intensity (a.u.)
6,CAGTATATAAATAATTTGAATTAGATGAGATATATCCTAGCGGAGTCACCTAGTGCAG,8160 fluorescence intensity (a.u.)
7,TAAATTGGCTATTACATTAGTTATAAATGATTTGGAGCTACGGAGTCACCTAGTGCAG,34400 fluorescence intensity (a.u.)
8,AATAAAATAAATGATCAAATGAATTATGAAAACTCGTGACCGGAGTCACCTAGTGCAG,5260 fluorescence intensity (a.u.)
9,TCAGTATGTGATTGATTGAAAACTGAAATGGTAGACATACCGGAGTCACCTAGTGCAG,53400 fluorescence intensity (a.u.)
10,GTAATTATAATAATGAGTTACTGATCGAGAGGAGGAGAGGCGGAGTCACCTAGTGCAG,7580 fluorescence intensity (a.u.)
11,GTTGATTTCACGACCTGCTCGCTGAGGAATGGAGGTCCAGCGGAGTCACCTAGTGCAG,3180 fluorescence intensity (a.u.)
12,TTATAATTGGAAAATAAATGAAGGGTTATAATTAAATGAACGGAGTCACCTAGTGCAG,12000 fluorescence intensity (a.u.)
13,TTATGTAATTATTATTTATTTTATTGTGACTTAATTTATCCGGAGTCACCTAGTGCAG,15500 fluorescence intensity (a.u.)
14,CCGACCCGTTGGATTGATAAAACCAACTGCTTCCCGCTCCCGGAGTCACCTAGTGCAG,6190 fluorescence intensity (a.u.)
15,CAGACTGACAAGTGACAAGCAGAGGGCATCTCAGTACGCGCGGAGTCACCTAGTGCAG,3390 fluorescence intensity (a.u.)
16,CAGGCTGCTTAATTACATATATCTAGATATATATATTATTCGGAGTCACCTAGTGCAG,3870 fluorescence intensity (a.u.)
17,CGAAATTATAATGATTAAACAAAATTGATCGATATAACTACGGAGTCACCTAGTGCAG,41000 fluorescence intensity (a.u.)
18,CTGTGAATTGATTCATCTCTCACACATGGTTCTCCACTATCGGAGTCACCTAGTGCAG,9680 fluorescence intensity (a.u.)
19,GAAGATGATGATGATTTAGCATGCAAATGAGCAGTTGACACGGAGTCACCTAGTGCAG,13800 fluorescence intensity (a.u.)
20,AGATTACATGATTGGAAATCTTTCACATATTTGTTTCAGGCGGAGTCACCTAGTGCAG,51800 fluorescence intensity (a.u.)
21,TGCTTTTCATGTTTATTGATTTAGGCGCACCTGTTCTGTTCGGAGTCACCTAGTGCAG,3190 fluorescence intensity (a.u.)

row,Sequence,binding signal
1,AATAATAATTAATTATAGTAATTAATCATTAATTTTGTACCGGAGTCACCTAGTGCAG,64100 fluorescence intensity (a.u.)
2,CATGATTAGCCATAAGTGCTACAGTAACCCACATGTGCTACGGAGTCACCTAGTGCAG,34300 fluorescence intensity (a.u.)
3,GTTCGCGTGATTAATCAAAGCCTATTCCTTGTCACTATGACGGAGTCACCTAGTGCAG,12400 fluorescence intensity (a.u.)
4,AAACTAAATTTAGACAGGAGTTCAGGTGATGAGTCAATGGCGGAGTCACCTAGTGCAG,36800 fluorescence intensity (a.u.)
5,TTCGATTGATTGATAGTTGATTGTGTGTTTACAATTGAACCGGAGTCACCTAGTGCAG,52600 fluorescence intensity (a.u.)
6,AGTTGATTGGTAAAGTGACATGCTTGAACACTGTTGGAGCCGGAGTCACCTAGTGCAG,54000 fluorescence intensity (a.u.)
7,AACTTATATAAGTTAAATTTAAACTTATATGTTTGTGGGGCGGAGTCACCTAGTGCAG,4170 fluorescence intensity (a.u.)
8,TGTTTGGATGATTTTATGGATGATCACTTCTCTTTATTTACGGAGTCACCTAGTGCAG,3280 fluorescence intensity (a.u.)
9,AGATACTTAATTAGTGTCTTCTATAAGCAAAGGTCAGGAACGGAGTCACCTAGTGCAG,11300 fluorescence intensity (a.u.)
10,GGAGTGATTAAATTAGTTAATTAGTTAATAATCCCATTGACGGAGTCACCTAGTGCAG,56800 fluorescence intensity (a.u.)
11,TTAATTCTATCTAGTAGTAGAGTTAGTTATTTATATATTACGGAGTCACCTAGTGCAG,5310 fluorescence intensity (a.u.)
12,TTTGTTATAATTGATATTTAATTAATCATATGGTAATTACCGGAGTCACCTAGTGCAG,27800 fluorescence intensity (a.u.)
13,TTATTAGATGATGATTATTTTGAGAAGGTTTCTTAGGATGCGGAGTCACCTAGTGCAG,12900 fluorescence intensity (a.u.)
14,GAATTAGCTTGATTGACAGAAACAAATGGCTACAACTACACGGAGTCACCTAGTGCAG,50600 fluorescence intensity (a.u.)
15,CCATCTGATTAGAGATTTGATCCTATACCTTCCTAAACATCGGAGTCACCTAGTGCAG,40700 fluorescence intensity (a.u.)
16,TTGCTAATGACGGATTAATTATGCTTAATAAATTCATCTCCGGAGTCACCTAGTGCAG,20600 fluorescence intensity (a.u.)
17,GTGATTGATGCCGCCTGGGTTAGTTCAACTATTGCTGCATCGGAGTCACCTAGTGCAG,55400 fluorescence intensity (a.u.)
18,GCAATCTTTCATTATCATAATTGGTCGTAGCTTTAATTACCGGAGTCACCTAGTGCAG,8430 fluorescence intensity (a.u.)
19,AAATTAAATTGCCCGGATCAATGGCTACAAATACCCCATGCGGAGTCACCTAGTGCAG,15200 fluorescence intensity (a.u.)
20,TTGTGATTTGTTAGAATTGTATTTTACAATGTGTAGTATGCGGAGTCACCTAGTGCAG,39800 fluorescence intensity (a.u.)
21,TTATTGATTGATTGAATCAGACTGAAATTCCAAACCACGACGGAGTCACCTAGTGCAG,63100 fluorescence intensity (a.u.)
